LGR2 inh = inhibitors of bursicon-induced LGR2 CRE-luciferase signal, primary screen, cell-based, HEK293, CRE-luciferase reporter, bursicon stimulation | Drosophila bursicon receptor LGR2 (rickets) | bursicon-stimulated, 4 h | inhibition, % at 9.99 µM | 380,000 tested, 0.35% active | AID 720647, 2013;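 active means drop in luminescence signal, shown as inhibition above about 50% in the replicate tests, limit read from the data, passing the limit was not always enough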;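 further: agonist challenge used bursicon conditioned medium at about half maximal strength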
TWEAK-Fn14 inh = inhibitors of TWEAK-Fn14 signaling, primary screen, luciferase reporter cells, uHTS; TWEAK-stimulated Fn14 reporter cells, luciferase luminescence, 8 h; inhibition, % at 10 µM; 360,000 tested, 2% active; in the data active means inhibition above about 50%
HIF-2a block = HIF-2a reporter inhibitors, primary screen, luminescence, 786-0 RCC cells | 786-0 RCC cells HIF-2a reporter, luciferase luminescence, overnight | inhibition, % at 18.8 µM | 360,000 tested, 0.72% active;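 active means inhibition of the luminescence signal of 40% or more relative to plate controls, in a single-dose primary screen at 18.75 µM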
KKLEB tox = cytotoxicity in KKLEB CF airway cells, primary screen, cytotoxicity control for CF NF-kB inhibitor project, cell-based, uHTS, fluorescence assay plates | 360,000 tested, 0.36% active | AID 602141, 2011 | activity change (cytotoxicity), % at 5 µM | KKLEB CF airway cells viability, ATPlite luminescence, overnight; active compounds read low; cells stimulated with P. aeruginosa culture filtrate;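 active means corrected activity change at or below -50% at 5 µM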
CF NFkB inh = inhibitors of PAF-induced NF-kB signaling, primary screen, cell-based, GFP fluorescence, uHTS; KKLEB NF-kB-GFP reporter, GFP fluorescence overnight; inhibition, % at 5 µM; 360,000 tested, 0.86% active; AID 588850, 2011;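 active means at least 50% inhibition at 5 µM, scaled per plate between neutral and stimulator controls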;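 further: PAF is a Pseudomonas aeruginosa culture filtrate used as stimulus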
hiPSC survival = enhancers of single-cell hiPSC survival, primary screen, ATPlite luminescence; AID 602274, 2012; 100% = ROCK inhibitor wells, 0% = DMSO; survival enhancement, % at 20 µM; 360,000 tested, 0.044% active; in the data active means survival enhancement above about 18%;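 further: cells exposed to compounds for 16 hours before the ATP read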
A number is an active result. Most compounds without a hit are left out; they make up all but 2.3% or so of the library.

`COc1ccc(CC(=O)Nc2ccc(-c3noc(-c4ccc(Cl)cc4)n3)cc2)cc1` gave LGR2 inh inactive, TWEAK-Fn14 inh inactive, HIF-2a block inactive, KKLEB tox -55, CF NFkB inh inactive and hiPSC survival inactive.
Screening CN(C)c1ccc(/C=C/c2nc3ccccc3c(=O)[nH]2)cc1 returned LGR2 inh 91, TWEAK-Fn14 inh 88, HIF-2a block inactive, KKLEB tox -77, CF NFkB inh inactive and hiPSC survival inactive.
`CC(C)(C)n1ncc2c(=O)n(Cc3cccc(Cn4cnc5c(cnn5C(C)(C)C)c4=O)c3F)cnc21` gave LGR2 inh inactive, TWEAK-Fn14 inh 81.6, HIF-2a block inactive, KKLEB tox inactive, CF NFkB inh inactive and hiPSC survival inactive.
Screening C=C1C(=O)[C@]23C[C@H]1CCC2[C@@]1(C)C(C[C@@H]3O)[C@](C)(C(=O)OC)CC[C@@H]1OC(C)=O (stereo partly drawn) returned LGR2 inh 92.4, TWEAK-Fn14 inh 96.2, HIF-2a block 97.7, KKLEB tox -100.5, CF NFkB inh 89.3 and hiPSC survival inactive.
Screening CCOc1cc(/C=C2\C(=O)ON=C2C)ccc1OCc1ccccc1 returned LGR2 inh inactive, TWEAK-Fn14 inh 60.6, HIF-2a block 67.0, KKLEB tox inactive, CF NFkB inh inactive and hiPSC survival inactive.
`CC(=O)c1cccc(NC(=O)c2ccc(N(Cc3ccccc3C)S(C)(=O)=O)cc2)c1` gave LGR2 inh inactive, TWEAK-Fn14 inh inactive, HIF-2a block inactive, KKLEB tox inactive, CF NFkB inh inactive and hiPSC survival inactive.
For C[C@@H]1CCCCO[C@H](CN(C)CC2CCCCC2)[C@H](C)CN([C@H](C)CO)C(=O)c2cc(NC(=O)CCCN(C)C)ccc2O1 the results were LGR2 inh inactive.
COc1ccc(C(=O)NCCCCc2ccccc2)cc1 was read as LGR2 inh inactive, TWEAK-Fn14 inh inactive, HIF-2a block inactive, KKLEB tox inactive, CF NFkB inh inactive and hiPSC survival inactive.
For CCC(=O)N[C@H]1C=C[C@H](CC(=O)NCc2ccc(OC)cc2)O[C@H]1CO the results were LGR2 inh inactive.
For CCOC1=CC2=C(C(=O)C(Cl)=CC2=O)[C@@H]2CN(S(=O)(=O)c3ccc(C)cc3)[C@@H](c3ccccc3)[C@H]12 the results were LGR2 inh inactive, TWEAK-Fn14 inh inactive, HIF-2a block 57, KKLEB tox inactive, CF NFkB inh inactive and hiPSC survival inactive.
For C[C@@H]1CN([C@@H](C)CO)C(=O)Cc2cc(N(C)C)ccc2O[C@@H]1CN(C)Cc1ccncc1 the results were LGR2 inh inactive.
COc1ccccc1CNC(=O)C[C@H]1C[C@H]2c3cc(NC(=O)CN(C)C)ccc3O[C@H]2[C@@H](CO)O1 was read as LGR2 inh inactive.
Screening C[C@H](CO)N1C[C@H](C)[C@H](CN(C)C(=O)c2ccc(F)cc2)OCc2ccccc2-c2c(n(C)c3ccccc23)C1=O returned LGR2 inh inactive.
Screening Cc1cc(COc2ccccc2O)on1 returned LGR2 inh inactive, TWEAK-Fn14 inh 86, HIF-2a block inactive, KKLEB tox inactive, CF NFkB inh inactive and hiPSC survival inactive.
Screening O=S(=O)(Nc1ccc(O)c(Sc2nc3ccccc3s2)c1)c1cccc2ccccc12 returned LGR2 inh inactive, TWEAK-Fn14 inh 50, HIF-2a block inactive, KKLEB tox inactive, CF NFkB inh inactive and hiPSC survival inactive.
Screening O=C(CSc1ccc(-c2ccccn2)nn1)c1ccccc1 returned LGR2 inh inactive, TWEAK-Fn14 inh inactive, HIF-2a block inactive, KKLEB tox inactive, CF NFkB inh inactive and hiPSC survival inactive.
Nc1cc(=O)[nH]c(SCC(=O)N2N=C(c3ccc(Cl)cc3)CC2c2ccco2)n1 (stereo not drawn) was read as LGR2 inh inactive, TWEAK-Fn14 inh inactive, HIF-2a block inactive, KKLEB tox inactive, CF NFkB inh inactive and hiPSC survival inactive.
For Cn1c(-c2ccccc2)c(C(=O)CCl)c2ccccc21 the results were TWEAK-Fn14 inh inactive, HIF-2a block inactive, KKLEB tox -86, CF NFkB inh 98 and hiPSC survival inactive.
For O=C(c1ccc2c(c1)OCO2)N1CC2(C1)[C@H](c1ccccc1)[C@@H](CO)N2C(=O)C1CCC1 the results were LGR2 inh inactive.
`CCC(=O)N1CCC2(CC1)CN(C(=O)c1ccccn1)[C@H](CO)c1c2c2ccc(OC)cc2n1C` gave LGR2 inh inactive.
